Results filed as inconclusive are left out. Calls of active or inactive are those of the source. The call rests on the fitted dose curve.
target: Acetylcholinesterase (Homo sapiens) (UniProt P22303); experiment: Acetylcholinesterase (AChE) small molecule antagonists: colormetric cell-based qHTS assay (AID 1347395); conditions: SH-SY5Y cells AChE activity, colorimetric (Ellman); series mostly up to 115 µM; activity, negative = inhibition: at the top concentration; further: nearly all actives have a fitted effect of over 30% in size
Excerpt: National Center for Advancing Translational Sciences [NCATS]
Division of Preclinical Innovation [DPI]
U.S. Environmental Protection Agency [EPA]
National Institutes of Environmental Health Sciences [NIEHS]
National Toxicology Program [NTP]
U.S. Food and Drug Administration [FDA]
Acetylcholinesterase (AChE) is the primary cholinesterase in the body that hydrolyzes a key neurotransmitter, acetylcholine. Inhibition of AChE activity can lead to neurotoxicity. The known inhibitors include organophosphorous pesticides (OP), chemical warfare agents, drugs, and various phytochemicals.
A homogenous cell-based assay using the Amplite Colormetric acetylcholinesterase assay kit (AAT Bioquest, Sunnyvale, CA) was used to evaluate the chemicals in the Tox21 10K library that inhibit AChE activity. The assay uses 5, 5-dithiobis-(2-nitrobenzoic acid) (DTNB) to quantify the thiocholine produced from the hydrolysis of acetylthiocholine by AChE from the SH-SY5Y cells.
Tox21 Assay Protocol Summary:
For the cell-based AChE assay, 2,000 SH-SY5Y cells in 4 uL/well were dispensed into black, clear-bottom 1536-well plates using a Multidrop Combi dispenser (Thermo Scientific, MA). The assay plates were incubated overnight at 37 C to allow cells to attach to the wells, followed by the transfer of 23 nL of compound or DMSO (vehicle control) by a Pintool Station (Wako Automation, CA). The plates were incubated for 30 min at 37 C and 5% CO2, followed by the addition of 4 uL of detection cocktail solution (DTNB, acetylthiocholine) into each well using a Flying Reagent Dispenser (Beckman Coulter, CA) and then 90 min incubation at 37 C.
On the % scale 0 is the no-effect control and ±100 the full control effect.

Chain of Acetylcholinesterase (Homo sapiens) (P22303 whole entry, looked up): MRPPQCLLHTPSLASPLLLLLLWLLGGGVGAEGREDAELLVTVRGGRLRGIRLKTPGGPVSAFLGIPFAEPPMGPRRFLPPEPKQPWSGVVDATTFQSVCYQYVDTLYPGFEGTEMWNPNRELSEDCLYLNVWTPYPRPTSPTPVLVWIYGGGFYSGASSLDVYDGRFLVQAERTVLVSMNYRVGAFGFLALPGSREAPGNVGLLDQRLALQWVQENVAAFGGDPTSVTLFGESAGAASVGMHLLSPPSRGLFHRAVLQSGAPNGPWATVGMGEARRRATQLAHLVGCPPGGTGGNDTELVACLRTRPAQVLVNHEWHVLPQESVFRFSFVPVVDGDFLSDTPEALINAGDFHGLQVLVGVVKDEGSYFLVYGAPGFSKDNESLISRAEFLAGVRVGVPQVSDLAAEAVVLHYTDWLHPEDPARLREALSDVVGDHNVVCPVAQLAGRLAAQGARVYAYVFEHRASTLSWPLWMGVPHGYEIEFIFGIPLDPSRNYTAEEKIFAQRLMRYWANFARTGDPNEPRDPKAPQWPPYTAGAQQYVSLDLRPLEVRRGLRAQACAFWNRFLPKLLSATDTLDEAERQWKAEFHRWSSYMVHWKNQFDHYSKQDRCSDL

Row | SMILES | activity, negative = inhibition
1 | OCCc1ccncc1 | -0.316% (inactive)
2 | O=P(O)(O)OCC(O)CO (stereo not given) | 1.82% [at 52.9 µM] (inactive)
3 | CC/C=C\C/C=C\C/C=C\CCCCCCCC(=O)OC | -0.627% (inactive)
4 | O=C1c2ccccc2C(=O)c2cc(Cl)ccc21 | -0.634% [at 10.5 µM] (inactive)
5 | CC/C=C\CCCCCCCCCCOC(C)=O | -2.43% (inactive)
6 | CCCCCCCOC(=O)c1ccccc1C(=O)OCCCCCCC | -5.77% (inactive)
7 | CCCCCCCCCCC=O | -1.55% (inactive)
8 | CC(C)CC(O)Cc1ccccc1 (stereo not given) | -1.31% (inactive)
9 | CCNC(=O)C1CC(C)CCC1C(C)C (stereo not given) | 0.256% (inactive)
10 | CC(=O)SC[C@@H](Cc1ccccc1)C(=O)NCC(=O)OCc1ccccc1 | 4.94% [at 52.9 µM] (inactive)
11 | CCOC(=O)Nc1ccc(NCc2ccc(F)cc2)nc1N | 3.79% [at 52.9 µM] (inactive)
12 | CCCCOC(=O)CC | -1.02% (inactive)
13 | CC(C)CCOC(=O)CC(C)C | -0.877% (inactive)
14 | CCCCNC1CC(C)(C)NC(C)(C)C1 | 2.33% (inactive)
15 | CCC(C)(C)C1CCC(=O)CC1 | 2.03% (inactive)
16 | NC(=O)NS(=O)(=O)c1ccc(Cl)cc1 | -1.35% [at 52.9 µM] (inactive)
17 | Nc1nc(N)c(-c2ccccc2)s1 | -1.18% [at 52.9 µM] (inactive)
18 | FC(F)(F)C(F)(F)C(F)(F)C(F)(F)C(F)(F)C(F)(F)C(F)(F)C(F)(F)Br | 1.36% [at 52.9 µM] (inactive)
19 | CCc1cc(Cc2cc(CC)c(N)c(CC)c2)cc(CC)c1N | 1.52% (inactive)
20 | CCCCCCCCCCCCCCN(CCO)CCO | -11.6% (inactive)

Row | SMILES | activity, negative = inhibition
21 | Nc1nc(N)nc(-c2cc(Cl)ccc2Cl)n1 | 0.483% [at 52.9 µM] (inactive)
22 | CC(C)(C)c1ccccc1 | 0.372% (inactive)
23 | COc1cccc(OC)c1 | 4.42% (inactive)
24 | CCC(C)(Oc1ccc(C2(c3ccc(OC(C)(CC)C(=O)O)cc3)CCCCC2)cc1)C(=O)O (stereo not given) | -0.671% [at 52.9 µM] (inactive)
25 | OCCCCCCO | -5.06% (inactive)
26 | CCOc1ccc2ccccc2c1C(=O)N[C@@H]1C(=O)N2[C@@H]1SC(C)(C)[C@@H]2C(=O)O | -3.37% [at 52.9 µM] (inactive)
27 | CCOC(=O)CC#N | 1.43% (inactive)
28 | Cc1cc(C)c(C=O)c(C)c1 | -0.837% (inactive)
29 | CCCCCCCCC(C)=O | 0.294% (inactive)
30 | Nc1cccc2c(=O)[nH][nH]c(=O)c12 | 5.16% (inactive)
31 | CC(=O)OCC1=C(C(=O)O)N2C(=O)[C@@H](NC(=O)CSc3ccncc3)[C@H]2SC1 | -0.731% [at 52.9 µM] (inactive)
32 | CC(=O)OCCC(C)CC(C)(C)C (stereo not given) | -6.53% (inactive)
33 | Nc1cnn([C@@H]2O[C@H](CO)[C@@H](O)[C@H]2O)c(=O)n1 | 0.504% (inactive)
34 | Cc1cscn1 | 1.12% (inactive)
35 | Cc1ccccc1C | 6.79% (inactive)
36 | C=C(C)C(=O)NCCCN(C)C | -2.84% (inactive)
37 | CCN(CC)CCc1nc(-c2ccccc2)no1 | 1.63% [at 52.9 µM] (inactive)
38 | CC/C=C\CC/C=C/CO | -4.45% (inactive)
39 | CCCC(=O)C(CC)Sc1ccoc1C (stereo not given) | -0.0254% (inactive)
40 | O=C(O)c1c2ccccc2cc2ccccc12 | -1.21% (inactive)
